# Results with a measured potency or affinity are listed apart. A number with no mark means an inactive call.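 The calls were made as follows: active = cell killing whose fitted half-effect concentration is at most twice the top valid dose tested; inconclusive = flat curve with 30 to 70% killing, or a poor fit; inactive = effect in the rising direction, plus the rest.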
# Assay: A549 cell cytotoxicity, dose response, cytotoxicity control, ATP luminescence, cherry-pick, set 2 (AID 1053124);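 also: 0% = neutral control wells and -100% = mitoxantrone 10 µM positive control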
# Conditions: A549 viability, ATP luminescence (CellTiter-Glo), 72 h; series mostly up to 26 µM; activity change, negative = cytotoxicity: at the top concentration
row,SMILES,"activity change, negative = cytotoxicity [%]"
1,COC(=O)C1=CN(CC2CCCO2)C=C(C(=O)OC)C1c1cccc(O)c1 (stereo unspecified),-8.45
2,O=C(Nc1ccc(-c2ccco2)cc1)C1CCCN(Cc2ccco2)C1 (stereo unspecified),-10.8
3,O=C(c1ccc(F)cc1)C1CCN(C(=O)Nc2ccccc2Cl)CC1,2.67
4,CCCCN1C=C(C(=O)OC)C(c2ccccc2Cl)C(C(=O)OC)=C1,-12.4
5,O=c1[nH]c(Nc2ccccc2Cl)cc2ccccc12,-5.32
6,CCc1cccc(C)c1NC(=S)NCc1ccc2c(c1)cc(C)n2C,2.91
7,Cn1c2ccccc2c(=O)c2ccc(F)cc21,-4.71
8,CCc1nc2ccc(C(=O)NCCc3c[nH]c4ccccc34)cn2c1N(C=O)CCC(C)C,-8.29
9,CCOc1ccc2nc(NCCCNC(=O)c3cc(OC)c(OC)c(OC)c3)c(C#N)cc2c1,-8.1
10,CC(C)(C)[C@H]1CCC(=O)N([C@H](CSc2ccccc2)Cc2ccccc2)CC1,-13.4
11,S=c1[nH]c2ccc(Cc3ccc4[nH]c(=S)[nH]c4c3)cc2[nH]1,-13.4
12,CCNC(=O)c1cc2c(=O)n3cccc(C)c3nc2n(Cc2ccc(C)cc2)c1=N,-23.1
13,CCCCN(CCCC)CC(O)Cn1c2ccccc2c(=O)c2ccccc21 (stereo unspecified),-10.9
14,C=CCn1c(=N)c(C#N)cc2c(=O)n3ccccc3nc21,-0.422
15,COc1ccc(Br)c(Cn2c(C)c(C(=O)NCc3ccc4c(c3)OCCO4)sc2=O)c1,-2.12
16,Cc1c2c(n3c(nc4ccccc43)c1C#N)N(CCN1CCOCC1)CC2,3.06
17,CCOC(=O)c1cc2c(=O)n3ccccc3nc2n(CCCOC)c1=NC(=O)c1ccncc1,-2.23
18,CC(C)CCn1c(CN2CC(C)OC(C)C2)nc2c1c(=O)n(C)c(=O)n2C (stereo unspecified),-7.88
19,CCN1C=C(C(=O)OC)C(c2cccc(OC)c2OC)C(C(=O)OC)=C1,-4.62
20,CCOC(=O)c1cc2c(=O)n3cccc(C)c3nc2n(CC(C)C)c1=NC(=O)c1ccco1,-14.7
21,CC1CCN(S(=O)(=O)N2CCC(C(=O)NC3CCCC3)CC2)CC1,-6.82
